Measured values from PubChem BioAssay AID504362 (National Center for Advancing Translational Sciences (NCATS), 2011).
Records with an inconclusive call do not appear. Unmarked numbers belong to inactive results. Active and inactive are the calls of the source. The call rests on the fitted dose curve; in most records, active means well fitted activation curve with a large enough effect; inconclusive means small, poorly fitted or top-dose-only effect; inactive means flat fitted curve, though single readings scatter.

Experiment: qHTS Assay for Identifying a Potential Treatment of Ataxia-Telangiectasia: SAR for Probe
Settings: F2112 A-T fibroblasts, NCS-induced pKAP1 AlphaLISA; series mostly up to 76.9 µM; activation: at the top concentration
Description: NIH Chemical Genomics Center [NCGC] NIH Molecular Libraries Probe Centers Network [MLPCN] MLPCN Grant: MH089030-01 Assay Submitter (PI): Wei Zheng and Yosef Shiloh Ataxia-telangiectasia (A-T) is a devastating and progressive disease for which, there is no cure. Although A-T is a multisystem disease, it is stereotyped characterized by its neurological symptoms such as truncal ataxia, due to cerebellar cortical degeneration of the Purkinje and granule cells. Other symptoms of A-T are telangiectasias (dilated blood vessels), primary immunodeficiency, marked sensitivity to ionizing radiation (IR), chromosomal instability and predisposition to cancer. The underlying genetic cause of A-T is null mutations in the ATM (A-T mutated) gene. ATM is a nuclear serine/threonine kinase that functions as a master regulator of the cellular responses to double strand breaks (DSBs) in the DNA. Upon activation by DSBs, ATM phosphorylates a plethora of downstream targets, including KAP-1 on […]. KAP-1 phosphorylation occurs shortly in response to DSBs and mediates global chromatin relaxation, which facilitates DSB repair. To screen for small molecules that will compensate for the loss of ATM in cells derived from A-T patients, we monitored KAP-1 phosphorylation as a readout for ATM-like activity using an AlphaLISA assay. This set of data is for analogs of the probe molecule in the primary screening assay.
qHTS Assay Protocol: Step,Parameter,Value,Description 1. Cell Plating, 3 ul, 500 cells/well in OPTI-MEM, 1% FBS, 1% Pen/Strep 2. Incubation, 16-24 hr, 37C, 5% CO2, 95% humidity 3. Library compounds, 23 nl, 76.7 - 0.61uM dilution series final concentration 4. Incubation, 60 min, 37C, 5% CO2, 95% humidity 5. Reagent, 1 ul, 1600 ng/ml NCS in PBS + 0.05% BSA + 0.005% Tween 20 6. Incubation, 30 min, 37C, 5% CO2, 95% humidity 7. Reagent, 1 ul, Premixed detection reagents and lysis buffer 8. Reagent, 1 ul, 0.6% Antifoam A 9. Incubation, 6 hr, 25C, 95% humidity 10. Readout, EnVision, EnVision plate reader. AlphaScreen 1536-well protocol Cells were plated using medium-binding white solid-bottom tissue culture treated Kalypsys plates. Multidrop dispense of 3 uL of F2112 (hTERT immortalized A-T patient fibroblast cells). Detection reagent and lysis buffer was 3.75nM Rab-a-pKAP1 antibody bound to 75 ng/ul AlphaScreen SA donor bead, 3.75 nM Biot-M-a-KAP1 antibody bound to AlphaLISA protein A acceptor bead, 0.5x protease inhibitor cocktail and 0.25x PerkinElmer lysis buffer. EnVision protocol for 1536-well AlphaScreen read (30ms excitation, 100ms read), about 10 min/plate.

SMILES | Potency | activation [%]
CC1(C)C=Cc2c(O)cc(O)c(C(=O)/C=C/c3ccccc3)c2O1 | 46.3 µM (active) | –
C=CCSc1nc2ccccc2n1C(=O)/C=C/c1ccc(OC)c(OC)c1 | 14.6 µM (active) | –
CC(C)=C/C=C/C(=O)c1ccccc1O | – | -16.1
CN1CCN(c2nc(C3=C(c4c[nH]c5ccccc45)C(=O)NC3=O)c3ccccc3n2)CC1 | – | 8.76
O=C(/C=C/c1ccccc1)n1cnc2ccccc21 | – | -15.5
COc1c(C(=O)/C=C/c2ccccc2)ccc2c1C=CC(C)(C)O2 | 36.8 µM (active) | –
COc1cc(/C=C/C(=O)c2ccccc2)cc(OC)c1OC | 46.3 µM (active) | –
CC1(C)C=Cc2ccc(O)c(C(=O)/C=C/c3ccccc3)c2O1 | 36.8 µM (active) | –
COc1cc(/C=C/C(=O)n2cnc3ccccc32)cc(OC)c1OC | 13 µM (active) | –
C=CCSc1nc2ccccc2n1C(=O)/C=C/c1ccc(F)cc1 | 9.23 µM (active) | –
